# Compound activity (PubChem BioAssay)
# In the library only some 2.6% were active in any assay of this set; here they are far more common.
# TROY NFkB inh = inhibitors of TROY-dependent NF-kB signaling; Q293 LMP1-TROYcd NF-kB luciferase reporter, 4 h; inhibition, % at 10 µM; 360,000 tested, 0.98% active;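 active = compounds whose plate-normalised and pattern-corrected inhibition of the luciferase reporter signal at the single screening dose is 50% or more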
# LGR2 antag = Drosophila LGR2 receptor signaling inhibition. HEK293 LGR2, CRE-luciferase, bursicon-stimulated, 4 h. inhibition, % at 9.99 µM. 380,000 tested, 0.35% active;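 active = drop in luminescence signal, shown as inhibition above about 50% in the replicate tests, limit read from the data, passing the limit was not always enough; inconclusive = probably only some replicates passing the limit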;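 also: agonist challenge used bursicon conditioned medium at about half maximal strength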
# EWS-Fli block = inhibitors of EWS/Fli oncoprotein transcriptional activity; A673 NR0B1-luciferase reporter, viability-normalised; inhibition, % at 12.6 µM; 350,000 tested, 0.67% active; AID 651661;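 active = mean inhibition of at least 50% after viability correction, with every replicate also passing that limit; inconclusive = mean reaches 50% but only one of two replicates passes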;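 also: firefly luciferase signal divided by Alamar Blue viability fluorescence both relative to DMSO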
# EBV LMP1 NFkB = Epstein-Barr LMP1 NF-kappaB reporter inhibition; LMP1-induced NF-kappaB luciferase reporter cells, luminescence; inhibition, % at 12.5 µM; 350,000 tested, 0.69% active; in the data active = inhibition above about 41%; inconclusive = no clear call, values can overlap the other calls;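 also: 0% = neutral control wells and 100% = reference inhibitor control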
# TWEAK Fn14 block = TWEAK-Fn14 signaling inhibition; TWEAK-stimulated Fn14 reporter cells, luciferase luminescence, 8 h; inhibition, % at 10 µM; 360,000 tested, 2% active; in the data active = inhibition above about 50%
# * marks the source's active call; other numbers are inactive results; ? = inconclusive; . = no result shown.
SMILES,TROY NFkB inh,LGR2 antag,EWS-Fli block,EBV LMP1 NFkB,TWEAK Fn14 block
C(=N\Nc1nc(-c2ccccc2)cs1)/c1ccncc1,-13.6,-77.5,-115.3,-28.2,-8.0
COC(=O)C[C@@H]1C[C@@H]2c3cc(NC(=O)NC4CCCCC4)ccc3O[C@@H]2[C@@H](CO)O1,.,-4.5,-5.1,.,.
O=c1[nH]nc(-c2ccccc2)c2ccccc12,-13.2,-1.0,-5.1,-0.3,0.6
O=Nc1c2cc(-c3ccccc3)[nH]nc-2c2ccccc12,70.7*,?,62.9*,-5.7,80.1*
CCCCN(CCCC)c1ncnc2nc[nH]c12,33.1,-11.9,5.8,2.8,58.5*
COc1ccc2cc3c(N)nn(C(=O)c4ccccc4Cl)c3nc2c1,49.6,28.3,18.6,80.0*,82.2*
Cc1cc(C)n(-c2ccc(C(=O)Nc3ccc(C)c(S(=O)(=O)N(C)C)c3)cc2)n1,19.9,11.2,.,17.2,53.5*
CCOC(=O)c1c(NC(=O)C2C3CCC(O3)C2C(=O)O)sc2c1CCC(CC)C2 (stereo not drawn),2.2,15.8,3.6,4.0,12.2
N=c1c(S(=O)(=O)c2ccc(Cl)cc2)cc2c(=O)n3ccccc3nc2n1Cc1ccco1,30.9,-13.5,-2.5,6.1,52.8*
CC(C)(C)c1ccc(-c2cc(-c3ccccc3O)[nH]n2)cc1,83.3*,13.5,22.2,-51.8,85.1*
C[C@H]1CN([C@@H](C)CO)C(=O)c2cc(NC(=O)Cc3cn(C)c4ccccc34)ccc2O[C@H]1CN(C)S(=O)(=O)c1cccs1,.,-12.9,-9.9,.,.
Cc1ccc(-c2ccc(/C=N/c3ncn[nH]3)o2)cc1Cl,13.0,22.2,.,58.8*,2.6
C[C@@H]1CN([C@@H](C)CO)C(=O)c2cc(NC(=O)Nc3ccc(C(F)(F)F)cc3)ccc2O[C@@H]1CN(C)Cc1ccccc1,.,5.3,17.4,.,.
Clc1ccc(-n2nnnc2Sc2ncnc3sccc23)cc1,69.7*,45.8,.,51.5*,74.7*
C[C@@H]1CCCCO[C@@H](CN(C)C(=O)Cc2ccccc2)[C@H](C)CN([C@H](C)CO)C(=O)c2cc(NC(=O)NC3CCCCC3)ccc2O1,.,13.9,-2.9,.,.
COCC(=O)Nc1ccc2c(c1)C(=O)N(C)C[C@@H](OC)[C@H](C)CN[C@@H](C)CO2,.,7.3,-1.4,.,.
O=c1c2c(nc3c(-c4cccc5ccccc45)c[nH]n13)CCC2,19.0,8.2,.,-0.3,-0.8
N#CC1=C(N)C(C#N)(C#N)[C@H](c2cccnc2)[C@H]2CN(C(=O)OCc3ccccc3)CC=C12,-20.4,8.7,1.8,2.0,6.3
CC(C)CC#Cc1ccc2c(c1)O[C@@H](CN(C)C)[C@@H](C)CN([C@H](C)CO)S2(=O)=O,.,-5.6,6.3,.,.
CCN(c1ccc(OC)cc1)c1ncnc2nc[nH]c12,38.0,16.4,-17.5,25.5,58.8*
CC(C)Cc1nc2sc3c(NCc4ccco4)ncnc3c2c2c1COC(C)(C)C2,24.2,.,.,-7.5,52.1*
CO[C@H]1CN(C)C(=O)c2cc(NC(=O)c3cnccn3)ccc2OC[C@H](C)N(C)C[C@H]1C,.,16.0,-3.2,.,.
O=C(N[C@@H]1CC[C@@H](CCNS(=O)(=O)c2ccc(F)cc2)O[C@@H]1CO)c1cccc(F)c1,.,-14.5,3.1,.,.
CC[n+]1ccccc1/C=C1\Sc2ccc(C)cc2N1C,9.2,12.8,55.0*,19.5,13.2
O=C(OC(c1ccccc1)c1nccc2ccccc12)c1ccccc1 (stereo not drawn),86.9*,?,-28.4,4.2,98.4*
SMILES,TROY NFkB inh,LGR2 antag,EWS-Fli block,EBV LMP1 NFkB,TWEAK Fn14 block
C/C=C/c1ccc([C@H]2[C@@H](CO)N3C(=O)CN(S(=O)(=O)c4cccc(F)c4)C[C@H]23)cc1,.,3.8,17.4,.,.
CC1(C(=O)NCc2ccco2)Cc2c(-c3cccc(C(F)(F)F)c3)ccnc2O1 (stereo not drawn),25.5,5.3,39.0,.,14.8
CCOC(=O)c1c(NC(=O)C2C3CCC(O3)C2C(=O)O)sc(C)c1-c1ccc(F)cc1 (stereo not drawn),0.7,.,.,79.8*,-15.9
CC(NC(=O)COC(=O)/C(=C/c1cccs1)c1cccs1)c1ccccc1 (stereo not drawn),39.5,9.8,11.5,3.4,50.1*
O=S(=O)(NCC[C@@H]1CC[C@H](NS(=O)(=O)c2ccccc2Cl)[C@H](CO)O1)c1ccc(F)cc1,.,8.4,4.2,.,.
COc1ccc(NC(=O)N(C)C[C@@H]2OCCCC[C@H](C)Oc3ccc(NC(=O)Nc4ccc5c(c4)OCO5)cc3C(=O)N([C@@H](C)CO)C[C@H]2C)cc1,.,1.9,-4.2,.,.
O=S(=O)(Nc1nc(-c2sccc2Cl)cs1)c1cc(Cl)ccc1Cl,57.8*,.,.,-3.4,-17.7
O=C(Nc1ccc(N2CCOCC2)cc1)c1cnsn1,72.0*,.,.,76.7*,94.8*
CO[C@H]1CN(C)C(=O)c2ccc(NC(=O)Nc3ccccc3F)cc2OC[C@@H](C)N(C)C[C@H]1C,.,-0.6,-2.4,.,.
CC(C)(C)c1nnc(NS(=O)(=O)c2cc(Cl)ccc2Cl)s1,12.3,4.2,9.6,-2.8,1.2
Cc1ccc(NC(=O)c2ccc(S(=O)(=O)N(C)c3ccccc3)cc2)cc1S(=O)(=O)N1CCOCC1,39.3,8.6,27.4,9.9,59.4*
O=C(Cc1ccccn1)NCC[C@@H]1CC[C@@H](NS(=O)(=O)c2ccccc2)[C@H](CO)O1,.,2.8,-1.8,.,.
C[C@H](CO)N1C[C@H](C)[C@@H](CN(C)Cc2ccc(-c3ccccc3)cc2)Oc2c(NC(=O)NC3CCCCC3)cccc2C1=O,.,.,1.2,.,.
Cc1nc(NC(=O)c2cc3ccccc3o2)sc1C,22.5,-16.4,-46.3,-13.9,56.7*
COc1ccc2nc3c(cc2c1)c(NC(=O)c1cccs1)nn3CC(C)C,3.8,.,.,-145.5,51.2*
Cc1csc(NC(=O)c2nc3nccc(C)n3n2)n1,-34.2,.,.,-6.5,5.9
O=[N+]([O-])c1cc(S(=O)(=O)Nc2cccc(C(F)(F)F)c2)ccc1-n1nnc2ccccc21,57.8*,.,.,-0.4,13.6
C[C@H](CO)N1C[C@H](C)[C@H](CN(C)S(C)(=O)=O)Oc2ccc(NC(=O)C3CCCCC3)cc2CC1=O,.,1.4,-5.7,.,.
Cc1ccc(N(C(=O)CNC(=O)c2ccco2)C(C(=O)NCC2CCCO2)c2ccccc2)cc1 (stereo not drawn),-4.8,.,.,0.7,9.7
CCOC(=O)C1CCN(c2ncnc3c2cnn3-c2ccc(Cl)cc2)CC1,-1.3,-32.9,.,24.6,52.0*
COc1ccc(CCC(=O)Nc2ccc(C)c([N+](=O)[O-])c2)cc1,2.0,.,2.8,62.0*,-17.1
O=c1oc2ccccc2cc1-c1cn2ccccc2n1,71.0*,71.5*,85.3*,68.1*,97.2*
COc1ccc2ccccc2c1/C=N/Nc1cccc(C(=O)O)c1,-51.6,-30.0,-101.4,-37.3,-17.4
O=C(Nc1ccccn1)C(=O)Nc1ccccn1,28.6,-10.3,-61.4,-15.4,51.0*
COc1cc([N+](=O)[O-])ccc1-c1ccc(/C=N\n2cnnc2)o1,-10.7,3.6,5.1,-9.5,-46.0
COc1cccc(-c2cc(C(=O)Nc3nc4ccccc4s3)c3ccccc3n2)c1,1.4,.,.,-5.7,22.4
CN1CCN(CCOc2ccc(Cc3ccccc3)cc2)CC1,-3.6,4.6,-0.5,47.9*,-4.5
